“And” between values parts separate entries of the source, which are not always exact repeats. Equal values may be shown once. Records with an inconclusive call do not appear. The source made the active and inactive calls. Unless noted, calls follow the shape of the full dose curve.

The nature of assay [1]: Nuclear factor erythroid 2-related factor 2/antioxidant responsive element (Nrf2/ARE) small molecule agonists: qHTS cell viability counter screen in human keratinocytes (AID 1919968; active = well fitted curve in the direction sought with a large enough effect in the repeat runs; an effect the other way counts as inactive or inconclusive; also: nearly all actives have a fitted effect of over 55% in size; also: potency is read from the fitted curve at half-maximal effect). In a few lines: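 Parallel cytotoxicity read: KeratinoSens HaCaT cells, compound treatment 23 h, viability by CellTiter-Fluor fluorescence 1 h post-reagent.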
Background: qHTS replaces the single test concentration by a dilution series.

Assay [2] can be described thus: Nuclear factor erythroid 2-related factor 2/antioxidant responsive element (Nrf2/ARE) small molecule agonists: luciferase reporter gene qHTS assay in human keratinocytes (AID 1919969; also: nearly all actives have a fitted effect of over 35% in size; also: potency is read from the fitted curve at half-maximal effect). (Reporter assays use an easily measured gene product as a stand-in for the process of interest.)
In assay [3] the target is Gonadotropin-releasing hormone receptor (Homo sapiens) (UniProt P30968). Put plainly: Human gonadotropin-releasing hormone receptor (GnRHR) small molecule agonists, calcium flux assay in GnRHR-HEK293 cells (AID 1920063). Also: nearly all actives have a fitted effect of over 35% in size. In short, it runs like this:
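Calcium flux, agonist mode, human GnRHR stably integrated in HEK293; dye 1 h at 37 C before compound; Ex/Em=480/540 kinetic read, 3 min; 15 concentrations, triplicate.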

The target of assay [4] is KiSS-1 receptor (Homo sapiens) (UniProt Q969F8). Briefly: Human kisspeptin (KISS1R) small molecule agonists, calcium flux assay in KISS1R-HEK293 cells (AID 1920064; active = well fitted curve in the direction sought with a large enough effect in the repeat runs; an effect the other way counts as inactive or inconclusive). In short, it runs like this:
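Triplicate 15-concentration series were applied to dye-loaded human KISS1R HEK293 cells, and agonist-evoked calcium fluorescence was captured for 3 min.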
Background: A change in cytosolic calcium serves as a functional read-out for many receptors and channels.

Assay [5] is described as follows: G protein-coupled receptor (GPCR) small molecule agonists, calcium flux assay: HEK293 wild type cell line counter screen (AID 1920065). In short, it runs like this: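 Non-specific calcium responders were flagged by adding DMSO-dissolved compounds to dye-loaded cells and reading 480/540 nm fluorescence each second for 3 min; ATP served as positive control.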
Assay [6] is described as follows: p53 small molecule agonists, cell-based qHTS assay with human liver microsomes (AID 1963577).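 Also: p53 response element beta-lactamase reporter cells with liver microsomes plus NADPH.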 In a few lines:
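HLM-supplemented p53RE-bla reporter assay: 16 h compound exposure at 37 C, microsomes and NADPH each 0.5 mg/mL final, read by fluorescence intensity.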

A short description of assay [7]: p53 small molecule agonists, cell-based qHTS assay with rat liver microsomes (AID 1963578). In a few lines:
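Quantitative HTS of the Tox21 10K library: p53RE-bla cells, rat liver microsomes plus NADPH at 0.5 mg/mL final each, 16 h at 37 C, beta-lactamase fluorescence detection.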

Assay [8] in a line: p53 small molecule agonists, cell-based qHTS assay with human liver microsomes: qHTS cell viability counter screen (AID 1963579). Also: nearly all actives have a fitted effect of over 45% in size. In short, it runs like this:
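Viability of p53RE-bla cells is measured as CellTiter-Glo luminescence following a 16 h, 37 C incubation with compound, liver microsomes from human donors and NADPH.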

Assay [9] can be described thus: p53 small molecule agonists, cell-based qHTS assay with rat liver microsomes: qHTS cell viability counter screen (AID 1963580). Also: nearly all actives have a fitted effect of over 45% in size. In a few lines: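 Cytotoxicity counter screen: intracellular ATP read by CellTiter-Glo luminescence in the p53 reporter wells. HCT-116 p53RE-bla cells were treated for 16 h at 37 C alongside rat liver microsomes and NADPH, each 0.5 mg/mL final.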

Assay [10] can be described thus: p53 small molecule agonists, cell-based qHTS assay (AID 1963582; active = well fitted activation curve with a large enough effect in the signal ratio in the repeat runs, not every such curve was filed as active; the % refers to the signal ratio). In short, it runs like this: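 Beta-lactamase reporter cells (p53RE-bla) treated with compounds for 16 h at 37 C; FRET substrate, 2 h, room temperature; fluorescence intensity.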
The target in assay [11] is 5-hydroxytryptamine receptor 2A (Homo sapiens) (UniProt P28223). Briefly: 5-hydroxytryptamine receptor 2A (HTR2A) small molecule antagonists, cell-based qHTS assay (AID 1963586). Also: nearly all actives have a fitted effect of over 45% in size. In short, it runs like this: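 CHO cells stably expressing human HTR2A were plated for 18 h at 37 C, then loaded with calcium dye for 1 h. Compounds were preincubated 5 min at room temperature before DOI (4 nM solution) was added. Kinetic fluorescence was read for 3 min.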

Assay [12] has the same target. Briefly: 5-hydroxytryptamine receptor 2A (HTR2A) small molecule agonists, cell-based qHTS assay (AID 1963587). Also: nearly all actives have a fitted effect of over 30% in size. In short, it runs like this:
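Kinetic calcium-flux fluorescence (2 min, 1 sec intervals) after compound addition in agonist mode. HTR2A-CHO cells were cultured 18 h, then dye-loaded 1 h at 37 C.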

For assay [13], the target named is Muscarinic acetylcholine receptor M1 (Homo sapiens) (UniProt P11229). Briefly: Cholinergic receptor muscarinic 1 (CHRM1) small molecule antagonists, cell-based qHTS assay (AID 1963588). Also: nearly all actives have a fitted effect of over 40% in size. In short, it runs like this:
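Compounds were tested at 15 concentrations in three independent runs. Dye-loaded CHRM1-CHO cells were exposed 5 min at room temperature before stimulation by acetylcholine added at 50nM. Intracellular calcium was read kinetically on FDSS for 3 min.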

Assay [14] shares this target. Briefly: Cholinergic receptor muscarinic 1 (CHRM1) small molecule agonists, cell-based qHTS assay (AID 1963589). Also: nearly all actives have a fitted effect of over 35% in size. In short, it runs like this: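 qHTS, 15-point titration, 3 independent runs: compounds pin-transferred onto dye-loaded CHRM1-CHO cells (human M1), calcium fluorescence followed every second to detect agonism.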
A short description of assay [15]: cAMP Responsive Elements (CRE) small molecule agonists, cell-based qHTS assay (AID 1963590). In short, it runs like this: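 Quantitative HTS for CRE agonists: HEK 293T CRE-bla cells, overnight plating, 3 h compound incubation at 37 C/5% CO2, then 2 h room-temperature LiveBLAzer B/G FRET substrate loading.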
Assay [16] can be described thus: cAMP Responsive Elements (CRE) small molecule antagonists, cell-based qHTS assay (AID 1963591; active = well fitted inhibition curve with a large enough effect in the signal ratio in the repeat runs, not every such curve was filed as active; the % refers to the signal ratio). In a few lines:
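Fluorescence intensity from cleaved LiveBLAzer B/G substrate (2 h, room temperature) quantified CRE-bla activity in HEK 293T cells exposed 3 h to compound with 0.25 uM final NKH477.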

Assay [17] deals with Beta-2 adrenergic receptor (Homo sapiens) (UniProt P07550). Briefly: Adrenergic beta2 receptor (ADRB2) small molecule antagonists, cell-based qHTS assay (AID 1963592). Also: series mostly up to about 92 µM; nearly all actives have a fitted effect of over 50% in size. In short, it runs like this:
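Assay format: CHO-ADRB2 cells, 18-20hr seeding at 37C/5% CO2, then compound plus 1nM isoproterenol agonist mix for 0.5hr RT. Homogeneous time-resolved fluorescence cAMP detection after 1hr, expressed as 665/615 nm ratio.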

Assay [18] concerns the target D(2) dopamine receptor (Homo sapiens) (UniProt P14416). Briefly: Dopamine D2 receptor (DRD2) small molecule agonists, cell-based qHTS assay (AID 1963594). Also: nearly all actives have a fitted effect of over 35% in size. In short, it runs like this: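 cAMP accumulation in DRD2-HEK293 cells measured by HTRF after 1 h detection; compounds added 10 min before NKH477 (200nM […]) forskolin-analogue stimulation, 30 min at room temperature, with Ro20-1724 present at 0.1 mM final.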

For assay [19] the target is unchanged. Put plainly: Dopamine D2 receptor (DRD2) small molecule antagonists, cell-based qHTS assay (AID 1963595; active = well fitted inhibition curve with a large enough effect in the signal ratio in the repeat runs, with a control signal flat; the % refers to the signal ratio). In a few lines: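 HEK293 cells stably expressing DRD2 were preincubated with 0.1 mM Ro20-1724, then with compound for 10 min at room temperature. Cells were stimulated with 200 nM NKH477 plus 12 nM quinpirole for 30 min, and cAMP was read by HTRF.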
Assay [20] can be described thus: p53 small molecule agonists, cell-based qHTS assay: qHTS cell viability counter screen (AID 1963581). Also: nearly all actives have a fitted effect of over 45% in size. In short, it runs like this: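 Multiplexed with the reporter read, a CellTiter-Glo step (30 min, room temperature) gauges ATP-based viability of HCT-116 p53RE-bla cells after 16 h compound incubation at 37 C.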

Chain of Muscarinic acetylcholine receptor M1 (Homo sapiens) (P11229 whole entry, looked up): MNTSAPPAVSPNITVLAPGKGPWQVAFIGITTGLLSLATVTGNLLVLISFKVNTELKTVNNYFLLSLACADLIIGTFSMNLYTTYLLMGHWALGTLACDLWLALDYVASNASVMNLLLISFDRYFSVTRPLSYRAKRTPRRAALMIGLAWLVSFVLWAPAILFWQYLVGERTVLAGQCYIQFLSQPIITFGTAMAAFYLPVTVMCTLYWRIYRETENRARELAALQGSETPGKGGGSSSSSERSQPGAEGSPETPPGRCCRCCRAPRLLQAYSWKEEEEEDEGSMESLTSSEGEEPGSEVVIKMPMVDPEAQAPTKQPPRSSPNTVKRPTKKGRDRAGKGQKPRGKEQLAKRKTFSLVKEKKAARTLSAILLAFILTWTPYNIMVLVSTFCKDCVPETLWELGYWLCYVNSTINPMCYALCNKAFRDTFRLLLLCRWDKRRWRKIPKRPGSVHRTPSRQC
Chain of KiSS-1 receptor (Homo sapiens) (Q969F8 whole entry, looked up): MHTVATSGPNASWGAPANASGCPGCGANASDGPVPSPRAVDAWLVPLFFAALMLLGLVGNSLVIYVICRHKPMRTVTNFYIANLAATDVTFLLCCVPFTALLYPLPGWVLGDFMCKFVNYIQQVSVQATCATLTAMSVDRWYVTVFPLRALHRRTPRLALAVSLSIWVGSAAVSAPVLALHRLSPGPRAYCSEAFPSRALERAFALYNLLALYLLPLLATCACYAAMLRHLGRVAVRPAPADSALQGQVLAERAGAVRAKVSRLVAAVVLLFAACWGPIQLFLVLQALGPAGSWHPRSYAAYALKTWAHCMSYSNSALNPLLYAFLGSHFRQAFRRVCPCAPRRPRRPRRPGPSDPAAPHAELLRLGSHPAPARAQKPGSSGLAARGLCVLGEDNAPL
Chain of Beta-2 adrenergic receptor (Homo sapiens) (P07550 whole entry, looked up): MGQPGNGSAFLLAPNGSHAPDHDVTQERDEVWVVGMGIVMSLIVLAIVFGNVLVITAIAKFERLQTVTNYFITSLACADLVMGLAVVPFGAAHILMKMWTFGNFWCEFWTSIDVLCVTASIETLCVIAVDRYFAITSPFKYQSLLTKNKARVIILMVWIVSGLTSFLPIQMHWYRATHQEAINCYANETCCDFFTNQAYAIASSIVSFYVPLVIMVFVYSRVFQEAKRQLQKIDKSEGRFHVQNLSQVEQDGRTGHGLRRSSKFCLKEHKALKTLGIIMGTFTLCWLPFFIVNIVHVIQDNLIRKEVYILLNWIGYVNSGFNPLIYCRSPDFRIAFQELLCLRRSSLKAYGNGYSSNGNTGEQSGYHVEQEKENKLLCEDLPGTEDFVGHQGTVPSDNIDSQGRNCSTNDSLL
Chain of Gonadotropin-releasing hormone receptor (Homo sapiens) (P30968 whole entry, looked up): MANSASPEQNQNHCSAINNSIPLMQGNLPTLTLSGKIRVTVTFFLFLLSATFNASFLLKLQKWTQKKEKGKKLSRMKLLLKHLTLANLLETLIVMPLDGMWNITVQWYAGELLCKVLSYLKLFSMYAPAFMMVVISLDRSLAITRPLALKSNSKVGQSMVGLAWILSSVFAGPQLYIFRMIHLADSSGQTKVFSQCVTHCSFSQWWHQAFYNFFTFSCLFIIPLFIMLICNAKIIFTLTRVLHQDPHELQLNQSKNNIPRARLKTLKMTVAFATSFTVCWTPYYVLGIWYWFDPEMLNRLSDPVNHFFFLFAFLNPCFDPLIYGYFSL
Chain of D(2) dopamine receptor (Homo sapiens) (P14416 whole entry, looked up): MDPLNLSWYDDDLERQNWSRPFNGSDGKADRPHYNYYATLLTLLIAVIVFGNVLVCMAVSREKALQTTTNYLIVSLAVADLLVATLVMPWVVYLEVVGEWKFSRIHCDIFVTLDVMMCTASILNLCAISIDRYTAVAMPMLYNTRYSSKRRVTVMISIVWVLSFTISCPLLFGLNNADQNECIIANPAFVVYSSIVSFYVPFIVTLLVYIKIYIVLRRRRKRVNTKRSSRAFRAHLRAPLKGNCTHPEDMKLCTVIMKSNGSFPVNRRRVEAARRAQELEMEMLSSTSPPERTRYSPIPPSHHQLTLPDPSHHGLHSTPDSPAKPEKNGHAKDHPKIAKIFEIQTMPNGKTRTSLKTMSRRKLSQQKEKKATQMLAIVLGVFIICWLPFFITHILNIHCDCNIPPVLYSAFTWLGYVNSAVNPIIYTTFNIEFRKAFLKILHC
Chain of 5-hydroxytryptamine receptor 2A (Homo sapiens) (P28223 whole entry, looked up): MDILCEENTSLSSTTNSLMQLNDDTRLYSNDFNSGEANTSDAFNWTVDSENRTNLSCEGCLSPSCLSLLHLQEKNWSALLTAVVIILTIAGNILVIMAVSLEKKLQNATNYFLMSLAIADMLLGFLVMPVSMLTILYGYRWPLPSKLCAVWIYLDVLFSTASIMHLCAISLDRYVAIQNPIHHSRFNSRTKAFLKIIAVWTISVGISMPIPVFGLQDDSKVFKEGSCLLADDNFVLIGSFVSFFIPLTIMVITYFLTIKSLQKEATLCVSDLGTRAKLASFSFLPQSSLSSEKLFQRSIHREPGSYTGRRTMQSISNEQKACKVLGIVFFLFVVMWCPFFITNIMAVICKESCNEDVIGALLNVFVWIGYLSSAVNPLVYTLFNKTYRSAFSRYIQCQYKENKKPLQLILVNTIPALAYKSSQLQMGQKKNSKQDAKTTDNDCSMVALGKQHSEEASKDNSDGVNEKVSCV

`C1CCC(NC2CCCCC2)CC1`: the Potency result in assay [1], in [2], in [3], in assay [4], in [5] and in [6] was “inactive” in each case. In addition, the Potency entry in [7], in [8], in [9], in assay [10], in assay [11] and in assay [12] was “inactive” throughout. Moreover, the Potency result in [13], in [14], in [15], in assay [16], in assay [17] and in assay [18] was “inactive” in each case. Also, the Potency entry in assay [19] was “inactive”.

For the compound `COS(=O)(=O)OC`, the Potency entry in assay [1], in assay [2], in assay [3], in assay [4], in assay [5] and in [6] was “inactive” in each case. Moreover, the Potency result in assay [7], in [8], in [9], in assay [20], in assay [11] and in assay [12] was “inactive” throughout. Further, the Potency result in assay [13], in assay [15], in assay [17], in assay [18] and in assay [19] was “inactive” in each case.

As to `ClC1=C(Cl)C2(Cl)C3C(Cl)C(Cl)CC3C1(Cl)C2(Cl)Cl` (stereo not given), the Potency in assay [1] was 30.5 µM (active) and 43.3 µM (active); in assay [2] it was 4.84 µM (active) and 12.2 µM (active). For the same compound, the Potency entry in assay [3], in assay [4], in [5], in assay [6], in [7] and in assay [8] was “inactive” in each case. The Potency result in assay [9], in assay [20], in assay [11], in assay [12], in assay [13] and in [14] was “inactive” throughout. The Potency result in assay [18] was “inactive”.

For `[O-][Cl+]O`, the Potency entry in assay [1], in assay [2], in [3], in [4], in [5] and in assay [6] was “inactive” each time. Further, the Potency entry in assay [7], in [8], in assay [9], in [20], in [11] and in assay [12] was “inactive” throughout. The Potency result in [13], in assay [14], in assay [15], in [16], in assay [17] and in [18] was “inactive” throughout. Further, in assay [19], the Potency result is “inactive”.

`CC(C)(c1ccccc1)c1cc(-n2nc3ccccc3n2)c(O)c(C(C)(C)c2ccccc2)c1`: the Potency result in assay [1], in assay [2], in [3], in [4], in assay [5] and in assay [6] was “inactive” each time. Moreover, the Potency result in [7], in [8], in assay [9], in [20], in assay [11] and in assay [12] was “inactive” throughout. Further, the Potency result in [13], in assay [15], in assay [16], in assay [17], in [18] and in assay [19] was “inactive” each time.

Take `N#CC(c1ccccc1)c1ccccc1`: the Potency result in assay [1], in assay [2], in assay [3], in [4], in assay [5] and in assay [6] was “inactive” in each case. Also, the Potency entry in assay [7], in assay [8], in [9], in assay [10], in assay [11] and in [12] was “inactive” in each case. In addition, the Potency entry in [13], in assay [14], in assay [15], in assay [16], in [17] and in assay [18] was “inactive” in each case. For the same compound, the Potency result in [19] is “inactive”.

On to `COC[C@H](C)N(C(=O)CCl)c1c(C)csc1C`, for which the Potency result in assay [1], in assay [2], in assay [3], in assay [4], in assay [5] and in assay [6] was “inactive” in each case. Besides, the Potency result in [7], in assay [8], in assay [9], in assay [20], in assay [11] and in [13] was “inactive” each time. The Potency result in assay [14], in [15], in [16], in assay [17], in assay [18] and in assay [19] was “inactive” throughout.

For the origin of these results see PubChem BioAssay (Tox21).
